Hits are enriched below; roughly 10% of the tested compounds scored in any of these assays.
ALDH1A1 inh – inhibitors of human aldehyde dehydrogenase 1A1 | P00352 | Purified ALDH1A1, NADH fluorescence, propionaldehyde substrate | Potency, µM (titrated, usually from 75.3 µM), most hits filed as inhibitors | actives 7.3% (n = 220,000)
PNC assembly inh – inhibitors of perinucleolar compartment assembly; PC3M PTB-GFP, PNC prevalence imaging, 16 h; hits give low values; activity change (PNC), negative = inhibition, % at 10 µM; actives 3.1% (n = 140,000); AID 2417;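 active = readout at or below -70, meaning at least 70% loss of cells showing the perinucleolar compartment, a nuclear body marking cancer cells; inconclusive = readout between -30 and a set limit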
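Read-out is percentage of cells bearing a perinucleolar compartment, from automated 20x imaging of fixed, Hoechst-stained PC3M PTB-GFP cells. Cells were seeded 4 h, then exposed 16 h to compound (23 nl of library stock) in duplicate plates.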
ALOX12 inhib – 12-hLO (ALOX12) enzyme inhibition; purified 12-hLO, xylenol orange hydroperoxide absorbance; Potency, µM (doses to about 57.1 µM), hits mostly inhibitors; actives 0.12% (n = 150,000); AID 1452; active = well fitted inhibition curve with a large enough effect; inconclusive = small, poorly fitted or top-dose-only effect; note: nearly all actives have a fitted effect of over 55% in size
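Xylenol orange chromogenic assay: hydroperoxide from 12hLO oxidises Fe(II), giving red-shifted Fe(III)-XO absorbance. Conditions: 150 nM enzyme, 40 uM arachidonic acid, 25 mM Hepes pH 7.0, 0.01% Triton X-100, 30 min, room temperature.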
HPGD block – HPGD (human) dehydrogenase inhibition | P15428 | purified HPGD, NADH fluorescence kinetic, PGE2 substrate | Potency, µM, hits mostly inhibitors | actives 4.3% (n = 150,000) | AID 894
Target sequence (P15428 whole entry, looked up): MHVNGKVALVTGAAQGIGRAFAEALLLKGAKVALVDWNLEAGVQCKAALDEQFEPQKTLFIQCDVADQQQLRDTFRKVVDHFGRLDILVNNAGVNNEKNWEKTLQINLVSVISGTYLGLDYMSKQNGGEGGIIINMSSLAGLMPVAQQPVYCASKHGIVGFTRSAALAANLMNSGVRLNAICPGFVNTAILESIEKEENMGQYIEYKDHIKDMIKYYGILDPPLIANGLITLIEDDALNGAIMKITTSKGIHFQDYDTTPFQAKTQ
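NADH formation kinetics: reaction with 30 uM PGE2 and 1 mM NAD+ (final), 20 nM enzyme, Tris-HCl pH 8 with Tween 20, after 15 min compound preincubation at room temperature. Fluorescence change, last versus first of five reads.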
LMNA splice mod – changes lamin A minigene splicing in HeLa cells. HeLa LMNA splicing GFP/RFP minigene ratio, 48 h. Potency, µM (highest dose often 46.1 µM), actives largely listed as inhibitors. actives 0.01% (n = 200,000); active = well fitted inhibition curve with a large enough effect in the signal ratio, with a control signal flat, not every such curve was filed as active; inconclusive = small, poorly fitted or top-dose-only effect, or effect the other way, or a change in a side signal; the % refers to the signal ratio
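Read-out is the ratio of GFP to DsRed2 object intensity, acquired by 488 nm laser-scanning cytometry on HeLa lamin A-EGFP minigene reporter cells. Compound incubation 48 hrs at 37 °C in Opti-MEM with 2% FBS; DMSO 0.5% final.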
Numbers stand for hits; - = inactive; ? = inconclusive; . = no result given; [ ] = dose if it differs, or a comment. Unless noted, calls come from the whole dose curve; as a rule, active = well fitted inhibition curve with a large enough effect (not every such curve was filed as active); inconclusive = small, poorly fitted or top-dose-only effect, or another doubt; inactive = no such curve, though single readings can be large or run the other way.

SMILES	ALDH1A1 inh	PNC assembly inh	ALOX12 inhib	HPGD block	LMNA splice mod
Cc1ccc(CNC(=O)c2sc3nc[nH]c(=O)c3c2C)cc1	.	.	.	.	-
Cc1ccc(C)c(OCCCC(=O)Nc2nccs2)c1	-	-	-	-	?
CN(C)/N=C/C=C1\CC/C(=C\c2ccc(Br)cc2)C1=O	-	-	-	-	-
Cc1noc(C)c1S(=O)(=O)N1CCN(C(c2ccccc2)c2ccc(Cl)cc2)CC1 (stereo not drawn)	?	-90	-	-	-
O=c1cnc2cnc(N3CCNCC3)nc2n1C1CC1	?	.	.	.	-
CCN(Cc1ccccc1)C(=O)C1CCC(CNc2c(N3CCOCC3)c(=O)c2=O)CC1 (stereo not drawn)	-	-	-	25µM	-
COc1ccc(N2CCN(C(CNS(=O)(=O)c3c(C)cc(C)cc3C)c3ccco3)CC2)cc1 (stereo not drawn)	.	.	.	.	-
COC(=O)Cc1c[nH]c2cccc(OCC(O)CN(Cc3ccc([N+](=O)[O-])cc3)C(C)(C)C)c12 (stereo not drawn)	25.1µM	?	-	-	?
COc1cccc(/C=C/C2=CC3(C)CC2(C)C(c2cccc(OC)c2)CC3=O)c1 (stereo not drawn)	-[13.5 µM]	.	.	.	.
COc1cc(NC(=O)c2cc3cc4ccc(OC)c(Cl)c4nc3s2)cc(OC)c1	.	.	.	.	-
COc1ccc(NC(=O)C2CCN(S(=O)(=O)c3ccc4c(c3)CCCC(=O)N4)CC2)cc1Cl	.	.	.	.	-
CCc1ccc(NC(=O)/C(C#N)=C\c2ccc(OC)c(C(=O)O)c2)cc1	-	.	.	.	-
CC1CCC2C(=O)N3C(CCC(C)[C@@H]3c3cccc(N4CCOCC4)c3)C(=O)N2C1c1cccc(N2CCOCC2)c1 (stereo partly drawn)	-[13.5 µM]	.	.	.	.
O=C1c2cc(Br)ccc2O[C@@H](c2ccc3c(c2)OCO3)[C@@H]1O	-	.	.	-	.
COc1ccccc1Nc1nc2nonc2nc1N1CCCCC1C (stereo not drawn)	-	-	-	-	-
COc1ccc2[nH]c(=O)c(C(c3nnnn3C3CCCCC3)N3CCN(C)CC3)cc2c1 (stereo not drawn)	?	-	-	?	-
O=C(CC1(O)C(=O)N(Cc2ccc3c(c2)OCO3)c2ccccc21)c1ccccc1 (stereo not drawn)	8.9µM	-	-	-	-
O=C(CSc1nnc(-c2cccc(F)c2)c(-c2cccc(F)c2)n1)NC1CCCCC1	.	.	.	.	-
CC1=NN(c2ccccc2)C(=O)/C1=C\c1ccc(Br)s1	7.94µM	-	-	28.2µM	?
C[N+](C)(C)CCOP(=O)(O)OP(=O)([O-])OC[C@H]1O[C@@H](n2ccc(N)nc2=O)[C@H](O)[C@@H]1O	-	-105.3	-	-	-
Cn1c(=O)c2c(O)c(Cc3ccccc3)c(=O)[nH]c2n(C)c1=O	14µM	?	-	-	-
C=CCOc1c(Br)cc(/C=N/n2c(CC)n[nH]c2=S)cc1Br	-	-	-	3.2µM	?
O=c1oc2ccccc2nc1/C=C(O)/C=C\c1ccccc1	13µM	-	-	-	?
Cc1oc(=O)c(NC(=O)c2ccccc2)cc1C(N)=O	-	.	.	.	.
Nc1c(C(=O)N2CCOCC2)sc(=S)n1-c1ccccc1	8.9µM	-	-	11µM	-
SMILES	ALDH1A1 inh	PNC assembly inh	ALOX12 inhib	HPGD block	LMNA splice mod
CC1(C)CC2CC(C)(CN2C(=O)COC(=O)Cn2[nH]c(=O)c3ccccc3c2=O)C1 (stereo not drawn)	-	-88.0	-	-	-
COc1ccccc1N1CCN(C(=O)CSc2nc3ncnc(N)c3[nH]2)CC1	28µM	?	-	-	-
CC1(C)O[C@@H]2O[C@H]([C@H](O)CO/N=C3/[C@H]4O[C@@H]4[C@@H](O)[C@H]4[C@H]3CCn3c(=O)n(-c5ccccc5)c(=O)n34)[C@@H](O)[C@@H]2O1	-[13.5 µM]	.	.	.	.
Cc1cc(C(=O)Nc2ccccc2C(F)(F)F)no1	-	-	-	-	-
Cc1sc2nc(CN3CCCC3)nc(N3CCN(C(=O)c4ccco4)CC3)c2c1C	-	.	.	.	-
O=C(CSc1cnc2ccccc2n1)c1ccc(F)cc1	25µM	-	-	-	?
Cc1ccc(-n2cccc2/C=C2/C(=N)N3C(=NC2=O)SN=C3S(C)(=O)=O)cc1Cl	17.8µM	-	-	-	-
COc1cccc(C(=O)CN(C(=O)c2ccc(Cl)cc2Cl)N2C(=O)c3ccccc3C2=O)c1	16µM	-	-	-	-
CN1Cc2cc(C(=O)c3ccccc3O)cnc2NC1=O	-	?	-	25.1µM	-
CC1(C)Cc2nc3oc4c(N(CCO)Cc5ccccc5)ncnc4c3cc2CO1	?	-	-	?	?
COc1ccccc1CNC(=O)C(CC(C)C)NC(=O)C1CCC(C)CC1 (stereo not drawn)	-	-102	-	-	-
Cc1cc(=O)n(CC(=O)N2CCCc3ccccc32)c2c1c(C)nn2-c1cccc(F)c1	.	.	.	.	-
COc1ccc(C2=NOC(C(=O)N3CCCc4ccccc43)C2)cc1 (stereo not drawn)	13µM	-	-	-	-
O=C(c1ccccc1)c1cccs1	-	.	.	.	-
Cc1cccc(NC(=O)c2cnc3sc(N4CCCC4)nn3c2=O)c1C	.	.	.	.	-
CCC1CCCCN1S(=O)(=O)c1ccc(NC(=O)c2cccs2)cc1 (stereo not drawn)	-	-100.0	-	-	?
Cc1cccc(Cn2c(N3CCc4ccccc4C3)nc3c2c(=O)[nH]c(=O)n3C)c1	-	-	-	-	-
CCOc1cc(/C=C2\C(=O)N(c3ccc(C(N)=O)cc3)N=C2C)ccc1OC(=O)c1cccs1	0.708µM	-	-	7.08µM	?
COc1ccc2c(C(=O)CN(C)C3CCCCC3)c[nH]c2c1	?	-100.0	-	-	-
COc1ccccc1C(=O)Nc1ccccc1C(=O)OCc1cc(=O)n2ccsc2n1	.	.	.	.	-
COc1ccc(CCNC(=O)C(=O)NCC(c2ccco2)S(=O)(=O)c2ccccc2)cc1OC (stereo not drawn)	.	.	.	.	-
O=C(Cn1cnc2c(nnn2Cc2ccccc2)c1=O)c1ccccc1	-	-	-	22.4µM	-
O=C(c1ccc(F)cc1)c1cnc(Nc2ccccc2)s1	-	.	.	.	.
Clc1c(-c2nnc3n2CCCCC3)sc2ccccc12	-	-	-	2µM	-
COc1ccc(CNc2nc(-c3cccnc3)nc3ccccc23)c(OC)c1	-	.	.	.	?
SMILES	ALDH1A1 inh	PNC assembly inh	ALOX12 inhib	HPGD block	LMNA splice mod
O=C(Nc1cccnc1)c1ccc(COc2cc(Cl)ccc2Cl)o1	-	-	-	?	-
S=c1[nH]nc(-c2ccncc2)n1/N=C/c1ccccc1	?	-	-	32µM	-
c1ccc(CSc2ccc(-c3ccco3)nn2)cc1	40µM	-	-	-	-
O=C(CCCOc1ccccc1)Nc1nc2ccccc2[nH]1	-	.	.	.	.
CN(C)S(=O)(=O)Oc1cccc(C(=O)Nc2ccc(Cl)cc2)c1	16µM	-	-	-	-
CCCCN(CCCC)S(=O)(=O)c1ccc(NC(=O)CN2CCOCC2)cc1	13µM	-	-	-	?
OC(COc1ccccc1)CN1CCOCC1 (stereo not drawn)	-	-100	-	-	-
NNC(=O)[C@@H](O)[C@H](O)[C@H](O)CO	-[13.5 µM]	.	-[11.4 µM]	-	.
C1=C(c2ccccc2)CCN(c2nc3ccccc3n3cnnc23)C1	28µM	-	-	14µM	-

Screening data: PubChem, National Center for Advancing Translational Sciences (NCATS)
